Results published in the supplement of paper PMC3334620.
In all, about 33,000 sequences were measured (“E-score (-0.5 to 0.5)”: median about -0.016, highest 2% from about 0.3 on). The list comes from a sample in which the highest values are over-represented; it also holds similar and randomly drawn sequences.

These sequences were tested against T1, Yer184c (UniProt P39961) (assay: PBM E-score (8-mer binding enrichment) (E-score (-0.5 to 0.5)); higher = stronger / more preferred TF binding). Conditions: protein concentration: 100 nM; construct: GST-full length.
T1 sequence: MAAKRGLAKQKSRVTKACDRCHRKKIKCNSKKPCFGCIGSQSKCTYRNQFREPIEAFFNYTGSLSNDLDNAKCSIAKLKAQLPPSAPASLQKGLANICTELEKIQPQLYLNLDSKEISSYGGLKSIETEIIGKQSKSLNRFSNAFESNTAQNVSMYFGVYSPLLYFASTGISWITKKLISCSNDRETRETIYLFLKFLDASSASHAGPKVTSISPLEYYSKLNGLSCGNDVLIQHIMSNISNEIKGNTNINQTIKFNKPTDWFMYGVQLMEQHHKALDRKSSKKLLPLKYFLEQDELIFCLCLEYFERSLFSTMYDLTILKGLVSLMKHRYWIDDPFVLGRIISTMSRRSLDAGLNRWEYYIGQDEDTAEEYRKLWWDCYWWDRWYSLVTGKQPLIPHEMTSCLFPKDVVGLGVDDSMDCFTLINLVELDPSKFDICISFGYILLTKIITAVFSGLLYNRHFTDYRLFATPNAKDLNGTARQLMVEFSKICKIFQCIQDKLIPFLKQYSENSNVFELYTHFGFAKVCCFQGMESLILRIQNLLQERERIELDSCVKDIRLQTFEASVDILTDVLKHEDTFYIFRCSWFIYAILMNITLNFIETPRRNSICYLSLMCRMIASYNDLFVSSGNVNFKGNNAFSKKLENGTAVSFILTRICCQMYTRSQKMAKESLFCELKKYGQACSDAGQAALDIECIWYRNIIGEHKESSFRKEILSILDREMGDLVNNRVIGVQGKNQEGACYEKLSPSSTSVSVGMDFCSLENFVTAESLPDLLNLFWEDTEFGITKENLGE
Method in brief: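 Yeast transcription factors, full-length or as DNA-binding domains, were expressed with a GST tag using PURExpress in vitro transcription/translation. At about 100-200 nM they were applied to universal all-10-mer Agilent arrays, double-stranded by primer extension on fresh or once-stripped slides. Fluorescent anti-GST detected bound protein, and masliner normalised the scans. E-scores for ungapped eight-base words, pooled with reverse complements, came from the Universal PBM Analysis Suite.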

Sequence | PBM E-score
AGCCGGGG | 0.0566
ATATTTCG | 0.318
CCTGTAGA | -0.094
CTTCCGTA | 0.322
GATATATA | 0.349
ACCTCTAA | 0.0296
CCGGTCGA | 0.141
CACGGAGC | 0.14
TTAGCTAA | 0.0769
ATTGTCCG | 0.345
GAGGTGCC | 0.0277
CATCAATG | -0.0256
CGGGAACA | 0.313
AGGCGATC | -0.168
ATGTATGC | 0.0572
CGGAAGCC | 0.211
GCTCAAAA | 0.199
ACCCGCGT | -0.0424
GGCATGAC | -0.199
GGGAAATA | 0.0562
CTATATCC | -0.119
GTCCGAAA | 0.316
ACGCCGAT | 0.151
ATATATAC | 0.317
TATTAATA | -0.00461
AGCCGGTG | 0.225

Sequence | PBM E-score
GATCCGGC | 0.354
GTACTATA | 0.176
CAATTCCA | -0.0791
AATTCCCG | 0.272
GCCGGAAC | 0.403
CTCGAAAA | -0.0323
ATGGTATA | -0.0158
AGTAACGG | 0.101
ACGGTAGA | -0.0773
CGGCGATA | 0.36
GCCGGCTA | 0.266
ACAGCCGC | -0.0252
TATAAAAA | 0.373
CCGGAAAG | 0.312
AGGGACTG | -0.316
CCCCGAGA | -0.123
ATCAGGAT | 0.115
ATATAACA | 0.309
CCCTAAAA | -0.238
TCCGTTAA | 0.305
GGACCGAC | 0.12
ACGGCGTA | 0.0111
AGGGATAG | -0.208
CCCGGCCG | 0.371
GTCCGTTA | 0.207
AAATTATA | 0.205

Sequence | PBM E-score
ACGGATTC | 0.197
CCAGCGGG | 0.134
GAGCCCGA | 0.0143
GTTGGACA | -0.0236
AATGCTCG | -0.0329
TGGGCTAA | -0.147
GGAGTGCC | 0.0423
CGCCCCTC | -0.199
ACAGCGGA | 0.0362
AGTCTGAG | -0.14
CGAACTAC | 0.0997
CATCGGCA | 0.211
ACCGGATA | 0.187
ATTCCGCA | 0.139
AGACGGAT | 0.195
ACAAGAAG | 0.048
ATTCTCGA | 0.0246
ACCGGACA | 0.122
AAGCTCCT | -0.237
TCGGAACA | 0.408
CGATCTGC | 0.0352
CAATTGCG | -0.0249
AGTGCCAG | -0.28
AACCTATT | -0.139
ATCTCTTC | 0.0858
AGCCGGTC | 0.144

Sequence | PBM E-score
GTAGTGGA | 0.177
AGTTTCCA | 0.111
CGGCCTTA | 0.291
CGCGGCAA | 0.274
CATTCCGA | 0.278
CTCCAGTC | -0.195
AGGAACAC | 0.161
GGGCAGGA | -0.269
CGAGGTTA | -0.00293
ACCGGGAT | 0.256
GATCCGAC | 0.0808
GCTCCGAA | 0.298
ACCGCGGC | 0.344
AGTTCCAC | -0.00257
CCGGCAAA | 0.374
ATCTCACA | -0.0208
CGGGCCGA | 0.308
ACAATCGG | 0.307
GATTCGGA | 0.329
AGGATAGA | 0.0167
CATAGCAG | -0.293
CTATATTC | -0.0128
TCGGTTCA | 0.148
CCGGCCCA | 0.181
AGGAAACA | 0.165
